Compound activity as filed in PubChem.
A selection: hits, their analogues and other compounds. The true share with any hit is near 1.2%.
RGS8-Gao – RGS8-Galphao binding modulators, primary screen, biochemical, multiplexed bead flow cytometry | Guanine nucleotide-binding protein G(o) subunit alpha (Homo sapiens), P09471 | actives lie on both sides | response (percent of control binding), % at 10 µM | actives 0.34% (n = 220,000) | AID 1423, 2008; in the data active means response below about 60% or above about 140%; inactive means in between;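 further: Galphao activated as the GDP aluminium fluoride complex binding bead-coupled RGS8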
Target sequence (P09471 whole entry, looked up): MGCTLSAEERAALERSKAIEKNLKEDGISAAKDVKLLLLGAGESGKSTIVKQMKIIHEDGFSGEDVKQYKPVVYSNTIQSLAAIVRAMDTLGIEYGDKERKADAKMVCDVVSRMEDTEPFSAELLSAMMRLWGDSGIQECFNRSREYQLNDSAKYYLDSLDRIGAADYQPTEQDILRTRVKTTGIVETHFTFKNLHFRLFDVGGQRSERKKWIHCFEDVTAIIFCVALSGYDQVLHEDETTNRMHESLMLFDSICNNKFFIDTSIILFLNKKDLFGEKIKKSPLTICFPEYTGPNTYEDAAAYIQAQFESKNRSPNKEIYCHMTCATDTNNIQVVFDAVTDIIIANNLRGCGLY
Avidin fluor – green autofluorescence of compounds with avidin beads – biophysical, 488/530 nm, flow cytometry, artefact control, profiling panel; compound fluorescence 488/530 nm; stronger effect = higher value; fluorescence (KMESF) at 10 µM; actives 0.38% (n = 220,000); AID 1775, 2009; in the data active means fluorescence above about 47
RGS4-Gao reg – modulators of RGS4 binding to Galphao, primary screen, biochemical, multiplexed bead flow cytometry | Guanine nucleotide-binding protein G(o) subunit alpha (Homo sapiens), P09471 | actives lie on both sides | binding response (% of control), % at 10 µM | actives 0.33% (n = 220,000); in the data active means binding response below about 49% or above about 150%; inactive means in between;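 further: fluorescent Galphao activated with aluminum fluoride binding bead-coupled RGS4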
RGS7-Gao reg – RGS7-Galphao binding modulators, primary screen, biochemical, multiplexed bead flow cytometry; Guanine nucleotide-binding protein G(o) subunit alpha (Homo sapiens), P09471; actives lie on both sides; binding response (% of control), % at 10 µM; actives 0.35% (n = 220,000); AID 1439, 2008; in the data active means binding response below about 49% or above about 150%; inconclusive means no clear call, values can overlap the other calls; inactive means in between;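 further: fluorescent Galphao held in activated GDP-AlF4 state binding bead-coupled RGS7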
GSH fluor – compound fluorescence on glutathione beads, profiling panel, artefact control, biophysical, 488/530 nm, flow cytometry; fluorescence (KMESF) at 10 µM; GSH beads flow cytometry, compound fluorescence 488/530 nm; stronger effect = higher value; AID 1776, 2009; actives 0.25% (n = 190,000); in the data active means fluorescence above about 89;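 further: glutathione beads carrying GST-tagged Bcl family fusion proteins plus one bare bead set; values are compound well signal with DMSO vehicle wells as background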
RGS16-Gao HTS – modulators of RGS16 binding to Galphao, primary screen, biochemical, human proteins, multiplexed bead flow cytometry; actives 0.38% (n = 220,000); bead-based flow cytometry RGS16-Galphao binding, fluorescence; actives lie on both sides; binding response (% of control), % at 10 µM; call rule not given here;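 further: Galphao activated by GDP with aluminum fluoride before binding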
Target sequence (O15492 whole entry, looked up): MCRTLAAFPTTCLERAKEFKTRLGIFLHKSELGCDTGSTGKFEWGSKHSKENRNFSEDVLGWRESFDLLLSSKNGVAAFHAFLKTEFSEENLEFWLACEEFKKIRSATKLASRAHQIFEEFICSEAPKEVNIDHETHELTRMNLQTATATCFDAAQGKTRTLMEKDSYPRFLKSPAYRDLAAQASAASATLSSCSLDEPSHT
Target sequence (P09471 whole entry, looked up): as the sequence (P09471 whole entry, looked up) above
Numbers without * were called inactive.

Screening CC(Oc1ccccc1)C(=O)OCC(=O)NC(=O)NCc1ccco1 (configuration not stated) returned RGS8-Gao 105, Avidin fluor 6, RGS4-Gao reg 106, RGS7-Gao reg 102, GSH fluor 267* and RGS16-Gao HTS 122.
COc1ccc(NC(=S)Nc2ccccc2)c(OC)c1 was read as RGS8-Gao 109, Avidin fluor 17, RGS4-Gao reg 106, RGS7-Gao reg 107, GSH fluor 12 and RGS16-Gao HTS 115.
Screening Cc1cccc(N2C(=O)CS/C2=N\NC(=O)c2ccc(Br)cc2)c1C returned RGS8-Gao 106, Avidin fluor 20, RGS4-Gao reg 103, RGS7-Gao reg 106, GSH fluor 13 and RGS16-Gao HTS 112.
`CN(C(=O)c1cc2nc(-c3ccco3)cc(C(F)(F)F)n2n1)C1CCCCC1` gave RGS8-Gao 47*, Avidin fluor 5, RGS4-Gao reg 39*, RGS7-Gao reg 35*, GSH fluor 31 and RGS16-Gao HTS 35.
`Cc1ccc(CN2CCN(Cc3cnc(C)[nH]3)CC2CCO)cc1` (configuration not stated) gave RGS8-Gao 104, Avidin fluor 11, RGS4-Gao reg 100, RGS7-Gao reg 103, GSH fluor 11 and RGS16-Gao HTS 99.
Screening O=C(CC(Nc1ccccc1)C(=O)O)c1ccccc1 (configuration not stated) returned RGS8-Gao 99, Avidin fluor 7, RGS4-Gao reg 101, RGS7-Gao reg 94, GSH fluor 259* and RGS16-Gao HTS 96.
`CC1=NN(c2ccc(N)cc2)C(=O)C1` gave RGS8-Gao 74, Avidin fluor 0, RGS4-Gao reg 35*, RGS7-Gao reg 12*, GSH fluor 223* and RGS16-Gao HTS -44.
`CCCCN(CC)Cc1ccc(CNC(=O)Nc2ccc(Cl)cc2)o1` gave RGS8-Gao 104, Avidin fluor 5, RGS4-Gao reg 103, RGS7-Gao reg 103, GSH fluor 16 and RGS16-Gao HTS 103.
`Cc1c(N=Cc2c(O)n(Cc3ccco3)c(=O)c3ccccc23)c(=O)n(-c2ccccc2)n1C` gave RGS8-Gao 101, Avidin fluor 4, RGS4-Gao reg 99, RGS7-Gao reg 100, GSH fluor 136* and RGS16-Gao HTS 102.
`CSc1ccccc1NS(=O)(=O)c1ccccc1` gave RGS8-Gao 103, Avidin fluor 48*, RGS4-Gao reg 102, RGS7-Gao reg 104, GSH fluor 21 and RGS16-Gao HTS 104.
O=C(Nc1ccccc1NC(=O)c1ccco1)c1ccco1 was read as RGS8-Gao 6.2*, Avidin fluor -4, RGS4-Gao reg -45*, RGS7-Gao reg -19*, GSH fluor 11 and RGS16-Gao HTS -27*.
`CCCc1nccn1S(=O)(=O)c1cc(OC)ccc1OC` gave RGS8-Gao 101, Avidin fluor 8, RGS4-Gao reg 101, RGS7-Gao reg 99, GSH fluor 249* and RGS16-Gao HTS 102.
Screening COc1ccccc1/C=C/C(=O)NCc1ccccn1 returned RGS8-Gao 101, Avidin fluor 9, RGS4-Gao reg 99, RGS7-Gao reg inconclusive, GSH fluor 16 and RGS16-Gao HTS 103.
For O=C(O)CC(C(=O)Nc1ccc(F)cc1)C1CCCO1 (configuration not stated) the results were RGS8-Gao 92, Avidin fluor 4, RGS4-Gao reg 85, RGS7-Gao reg inconclusive and RGS16-Gao HTS 85.
`CC(=O)NCCNS(=O)(=O)c1ccc(C)c([N+](=O)[O-])c1` gave RGS8-Gao 108, Avidin fluor 5, RGS4-Gao reg 115, RGS7-Gao reg 118 and RGS16-Gao HTS 113.
For CCOC(=O)Nc1ccc(C)cc1NC(=O)OCC the results were RGS8-Gao 102, Avidin fluor 46, RGS4-Gao reg 99, RGS7-Gao reg 105, GSH fluor 13 and RGS16-Gao HTS 102.
`Cc1ccc(C(=O)CSc2ccccn2)cc1` gave RGS8-Gao 106, Avidin fluor 65*, RGS4-Gao reg 104, RGS7-Gao reg 147, GSH fluor 16 and RGS16-Gao HTS 121.
Screening COc1ccc(/C=C(/NC(=O)/C=C/c2ccccc2)C(=O)NCCCCCC(=O)O)cc1 returned RGS8-Gao 98, Avidin fluor 6, RGS4-Gao reg 94, RGS7-Gao reg inconclusive and RGS16-Gao HTS 95.
Screening O=C(Nc1ccccn1)C(=O)N1CCCCC1 returned RGS8-Gao 87, Avidin fluor 5, RGS4-Gao reg 89, RGS7-Gao reg 94, GSH fluor 96* and RGS16-Gao HTS 59.
Screening CCOC(=O)C1=C(C)OC(N)=C(C(=O)OCC)C1c1ccncc1 (configuration not stated) returned RGS8-Gao 102, Avidin fluor 10, RGS4-Gao reg 100, RGS7-Gao reg 106, GSH fluor 244* and RGS16-Gao HTS 111.
Screening CC(C(=O)Nc1cccnc1)C1Sc2ccccc2NC1=O (configuration not stated) returned RGS8-Gao 107, Avidin fluor 7, RGS4-Gao reg 107, RGS7-Gao reg 110, GSH fluor 15 and RGS16-Gao HTS 128.
CCOC(=O)NC(CC(=O)O)c1ccc(OC)c(OC)c1 (configuration not stated) was read as RGS8-Gao 102, Avidin fluor 8, RGS4-Gao reg 106, RGS7-Gao reg 102, GSH fluor 259* and RGS16-Gao HTS 104.
`O=C(O)C1CCCCC1C(=O)Nc1ccc(Cl)cc1Cl` (configuration not stated) gave RGS8-Gao 98, Avidin fluor 12, RGS4-Gao reg 90, RGS7-Gao reg 91, GSH fluor 14 and RGS16-Gao HTS 90.
`Cc1cccc(C)c1OCC(O)CNC(C)C` (configuration not stated) gave RGS8-Gao 88, Avidin fluor 2, RGS4-Gao reg 98, RGS7-Gao reg 100, GSH fluor 40 and RGS16-Gao HTS 37.
`COc1ccc(Cl)cc1NC(=S)NNC(=O)c1cccs1` gave RGS8-Gao 107, Avidin fluor 8, RGS4-Gao reg 109, RGS7-Gao reg 110, GSH fluor 13 and RGS16-Gao HTS 108.
For COc1ccc(S(=O)(=O)N2CCN(C(=O)COc3ccc4c(C)cc(=O)oc4c3)CC2)cc1 the results were RGS8-Gao 103, Avidin fluor 10, RGS4-Gao reg 105, RGS7-Gao reg 101, GSH fluor 11 and RGS16-Gao HTS 100.
